Targets with a hit are over-represented here; the source holds about 8,800 in all. About 0.5% of all pairs of compound and target were hits.
Assays:
Experiment in all cases: log2 fold change, soluble protein after heating vs DMSO (PISA); higher = thermal stabilisation; K562 lysate, 10 uM; active = over 0.2 and 3.5 SD of the protein, either way, in both replicates (recomputed)
[1] = compound: C=CC(=O)N1CCC[C@@H](n2nc(-c3ccc(Oc4ccccc4)cc3)c3c(N)ncnc32)C1 [ibrutinib]
Procedure, shortened: (§1)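 Pellets of K562 cells were dounce-homogenised in PBS pH 7.4 with 1 mM MgCl2, and the crude extract was held at 1 mg/mL protein for a 30 min treatment with 10 μM compound. Aliquots were heated for 3 min over 48°C-58°C and pooled before NP-40 was added to 0.5% at 4°C. The supernatant from 21,000xg for 90 min was quantified by TMTpro 16plex LC-MS/MS with channel sums equalised. Values are reported from duplicates as log-two fold change in thermal stability relative to solvent controls.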

[2] = compound: CC(=O)c1cnc2ccc(-c3cc(Cl)c(O)c(Cl)c3)nc2c1N[C@H]1CC[C@H](CN(C)C)CC1
Procedure, shortened: as §1

[3] = compound: CC(C)(C)Cn1c(N)nc2ccc(-c3[nH]c(C(C)(C)C)nc3-c3ccc(F)cc3)nc21 [ralimetinib]
Procedure, shortened: as §1

[4] = compound: CC(C)(O)CC(=O)NCCn1ccc2ncnc(Nc3ccc(Oc4cccc(C(F)(F)F)c4)c(Cl)c3)c21
Procedure, shortened: as §1

[5] = compound: CC(C)C1=C2N=C(C=C(N2N=C1)NCC3=CC=CC=C3)NCCCCCCN
Procedure, shortened: as §1

[6] = compound: CC1=C(C(CC(=O)N1)C2=CC=C(C=C2)C(F)(F)F)C(=O)NC3=C(C=C4C(=C3)C=NN4)F
Procedure, shortened: as §1

[7] = compound: CC1=C(C2=C(C=C1)C(=O)C3=CC=CC=C3N2CCCN)C
Procedure, shortened: as §1

[8] = compound: CC1=C(C=C(C=C1)NC(=O)C2=CC(=CC=C2)C(C)(C)C#N)NC3=CC4=C(C=C3)N=CN(C4=O)C
Procedure, shortened: as §1

[9] = compound: CC1=C(C=C(C=C1)NC(=O)C2=CC(=CC=C2)N(C)C)NC(=O)C3=CC=C(C=C3)O
Procedure, shortened: as §1

[10] = compound: CC1=CC=C(C=C1)SC2=C3C=C(SC3=CN=C2)C(=O)N
Procedure, shortened: as §1

[11] = compound: CCCS(=O)(=O)Nc1ccc(F)c(C(=O)c2c[nH]c3ncc(-c4ccc(Cl)cc4)cc23)c1F [vemurafenib]
Procedure, shortened: as §1

[12] = compound: CCCS(=O)(=O)Nc1ccc(F)c(C(=O)c2c[nH]c3ncc(Cl)cc23)c1F
Procedure, shortened: as §1

[13] = compound: CCN(CCCOc1ccc2c(Nc3cc(CC(=O)Nc4cccc(F)c4)[nH]n3)ncnc2c1)CCOP(=O)(O)O [barasertib]
Procedure, shortened: as §1

[14] = compound: CC[C@@H]1C(=O)N(C)c2cnc(Nc3ccc(C(=O)NC4CCN(C)CC4)cc3OC)nc2N1C1CCCC1
Procedure, shortened: as §1

[15] = compound: CC[C@@H]1C(=O)N(C)c2cnc(Nc3ccc(C(=O)N[C@H]4CC[C@H](N5CCN(CC6CC6)CC5)CC4)cc3OC)nc2N1C(C)C [volasertib]
Procedure, shortened: as §1

[16] = compound: CCn1c(C(=O)N(C2CC2)C2CC2)cc2c3c(ncn3C)c(Nc3cc(C)n(C)n3)nc21
Procedure, shortened: as §1

[17] = compound: CCn1cc(-c2ccnc3[nH]c(-c4cccc(CN(C)C)c4)cc23)c(-c2ccc(NC(=O)N(C)C)cc2)n1
Procedure, shortened: as §1

[18] = compound: CN1CCC(CNc2ccc3ncc(-c4cccc(OC(F)(F)F)c4)n3n2)CC1
Procedure, shortened: as §1

[19] = compound: CN1CCN(CCOc2cc(OC3CCOCC3)c3c(Nc4c(Cl)ccc5c4OCO5)ncnc3c2)CC1 [saracatinib]
Procedure, shortened: as §1

[20] = compound: CN1CCN(c2nc(C3=C(c4c[nH]c5ccccc45)C(=O)NC3=O)c3ccccc3n2)CC1 [sotrastaurin]
Procedure, shortened: as §1

Measured: log2 fold change

GCN1 (UniProt Q92616)
Sequence of UniProt Q92616 (Q92616 whole entry, looked up): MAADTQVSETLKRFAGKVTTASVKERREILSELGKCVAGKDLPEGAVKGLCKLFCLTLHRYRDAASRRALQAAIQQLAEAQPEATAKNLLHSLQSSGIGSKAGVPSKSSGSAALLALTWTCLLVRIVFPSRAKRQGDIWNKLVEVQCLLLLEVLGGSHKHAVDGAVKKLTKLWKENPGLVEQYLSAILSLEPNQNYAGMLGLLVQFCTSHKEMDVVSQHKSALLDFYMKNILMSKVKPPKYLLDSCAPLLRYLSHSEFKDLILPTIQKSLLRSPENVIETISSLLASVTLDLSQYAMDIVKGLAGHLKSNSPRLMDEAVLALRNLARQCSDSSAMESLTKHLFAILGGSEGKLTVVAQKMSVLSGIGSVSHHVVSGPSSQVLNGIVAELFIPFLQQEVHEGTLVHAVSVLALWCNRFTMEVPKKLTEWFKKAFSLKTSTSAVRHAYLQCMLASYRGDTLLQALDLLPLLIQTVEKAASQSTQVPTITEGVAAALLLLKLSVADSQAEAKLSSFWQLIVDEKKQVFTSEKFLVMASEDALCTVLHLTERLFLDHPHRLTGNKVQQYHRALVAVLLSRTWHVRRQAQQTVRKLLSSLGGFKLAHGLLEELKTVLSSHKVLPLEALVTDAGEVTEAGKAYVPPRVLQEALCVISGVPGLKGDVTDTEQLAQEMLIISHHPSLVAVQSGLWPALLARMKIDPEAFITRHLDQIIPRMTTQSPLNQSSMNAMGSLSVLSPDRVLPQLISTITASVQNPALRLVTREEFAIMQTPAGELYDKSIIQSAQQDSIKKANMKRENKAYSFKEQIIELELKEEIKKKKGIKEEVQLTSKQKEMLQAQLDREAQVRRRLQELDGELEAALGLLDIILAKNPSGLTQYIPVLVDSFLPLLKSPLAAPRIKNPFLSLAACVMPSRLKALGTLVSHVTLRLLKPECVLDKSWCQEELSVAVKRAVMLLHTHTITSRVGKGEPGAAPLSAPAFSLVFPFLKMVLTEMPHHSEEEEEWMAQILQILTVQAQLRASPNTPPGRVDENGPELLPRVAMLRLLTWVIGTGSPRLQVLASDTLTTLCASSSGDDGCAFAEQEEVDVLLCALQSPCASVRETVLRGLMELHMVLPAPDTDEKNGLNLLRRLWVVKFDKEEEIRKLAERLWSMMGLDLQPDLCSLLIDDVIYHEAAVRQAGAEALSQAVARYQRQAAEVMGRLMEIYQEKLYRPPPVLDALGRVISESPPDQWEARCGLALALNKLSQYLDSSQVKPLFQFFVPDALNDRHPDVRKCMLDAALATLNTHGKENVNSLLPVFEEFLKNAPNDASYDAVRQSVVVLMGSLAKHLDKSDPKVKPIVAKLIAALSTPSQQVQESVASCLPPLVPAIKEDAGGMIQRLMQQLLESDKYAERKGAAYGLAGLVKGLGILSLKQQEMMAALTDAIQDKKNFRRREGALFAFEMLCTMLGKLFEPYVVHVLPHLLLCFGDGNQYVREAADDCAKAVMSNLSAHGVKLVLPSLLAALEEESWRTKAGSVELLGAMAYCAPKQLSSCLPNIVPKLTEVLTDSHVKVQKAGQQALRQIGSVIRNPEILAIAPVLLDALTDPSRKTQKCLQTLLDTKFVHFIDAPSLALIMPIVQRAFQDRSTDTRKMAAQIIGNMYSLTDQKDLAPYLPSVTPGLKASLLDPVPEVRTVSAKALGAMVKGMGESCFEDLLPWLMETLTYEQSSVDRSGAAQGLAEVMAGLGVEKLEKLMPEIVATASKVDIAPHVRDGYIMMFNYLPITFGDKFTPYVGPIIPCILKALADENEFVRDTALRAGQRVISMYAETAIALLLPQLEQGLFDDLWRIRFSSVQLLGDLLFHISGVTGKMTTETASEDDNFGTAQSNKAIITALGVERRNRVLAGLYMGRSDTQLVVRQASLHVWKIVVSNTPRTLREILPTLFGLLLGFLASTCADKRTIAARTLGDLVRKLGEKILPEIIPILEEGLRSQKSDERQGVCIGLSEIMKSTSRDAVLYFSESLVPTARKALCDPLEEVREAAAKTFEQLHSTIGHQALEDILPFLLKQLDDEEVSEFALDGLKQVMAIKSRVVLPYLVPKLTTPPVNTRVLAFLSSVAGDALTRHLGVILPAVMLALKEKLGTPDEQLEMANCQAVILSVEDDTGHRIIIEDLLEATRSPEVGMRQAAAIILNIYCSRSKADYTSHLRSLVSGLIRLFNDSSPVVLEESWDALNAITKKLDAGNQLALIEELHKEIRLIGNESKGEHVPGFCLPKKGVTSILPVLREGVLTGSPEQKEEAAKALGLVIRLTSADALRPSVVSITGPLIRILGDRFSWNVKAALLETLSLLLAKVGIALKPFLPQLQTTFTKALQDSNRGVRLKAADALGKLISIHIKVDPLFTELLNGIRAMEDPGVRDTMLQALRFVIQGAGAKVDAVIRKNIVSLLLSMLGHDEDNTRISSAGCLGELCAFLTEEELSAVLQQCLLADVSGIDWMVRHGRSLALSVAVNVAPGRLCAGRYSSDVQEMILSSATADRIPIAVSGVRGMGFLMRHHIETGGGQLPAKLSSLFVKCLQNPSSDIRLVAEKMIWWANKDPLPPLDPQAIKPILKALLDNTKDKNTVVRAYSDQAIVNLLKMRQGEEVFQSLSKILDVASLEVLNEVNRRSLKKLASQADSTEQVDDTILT
inactive: [1] 0.016 | [2] 0.008 | [3] 0.064 | [4] 0.028 | [5] -0.031 | [6] -0.016 | [7] -0.01 | [8] 0.008 | [9] 0.075 | [10] 0.026 | [11] 0.025 | [12] 0.004 | [13] 0.061 | [14] -0.107 | [15] -0.084 | [16] 0.082 | [17] -0.05 | [18] -0.07 | [19] 0.015 | [20] -0.006

GEMIN5 (UniProt Q8TEQ6)
Sequence of UniProt Q8TEQ6 (Q8TEQ6 whole entry, looked up): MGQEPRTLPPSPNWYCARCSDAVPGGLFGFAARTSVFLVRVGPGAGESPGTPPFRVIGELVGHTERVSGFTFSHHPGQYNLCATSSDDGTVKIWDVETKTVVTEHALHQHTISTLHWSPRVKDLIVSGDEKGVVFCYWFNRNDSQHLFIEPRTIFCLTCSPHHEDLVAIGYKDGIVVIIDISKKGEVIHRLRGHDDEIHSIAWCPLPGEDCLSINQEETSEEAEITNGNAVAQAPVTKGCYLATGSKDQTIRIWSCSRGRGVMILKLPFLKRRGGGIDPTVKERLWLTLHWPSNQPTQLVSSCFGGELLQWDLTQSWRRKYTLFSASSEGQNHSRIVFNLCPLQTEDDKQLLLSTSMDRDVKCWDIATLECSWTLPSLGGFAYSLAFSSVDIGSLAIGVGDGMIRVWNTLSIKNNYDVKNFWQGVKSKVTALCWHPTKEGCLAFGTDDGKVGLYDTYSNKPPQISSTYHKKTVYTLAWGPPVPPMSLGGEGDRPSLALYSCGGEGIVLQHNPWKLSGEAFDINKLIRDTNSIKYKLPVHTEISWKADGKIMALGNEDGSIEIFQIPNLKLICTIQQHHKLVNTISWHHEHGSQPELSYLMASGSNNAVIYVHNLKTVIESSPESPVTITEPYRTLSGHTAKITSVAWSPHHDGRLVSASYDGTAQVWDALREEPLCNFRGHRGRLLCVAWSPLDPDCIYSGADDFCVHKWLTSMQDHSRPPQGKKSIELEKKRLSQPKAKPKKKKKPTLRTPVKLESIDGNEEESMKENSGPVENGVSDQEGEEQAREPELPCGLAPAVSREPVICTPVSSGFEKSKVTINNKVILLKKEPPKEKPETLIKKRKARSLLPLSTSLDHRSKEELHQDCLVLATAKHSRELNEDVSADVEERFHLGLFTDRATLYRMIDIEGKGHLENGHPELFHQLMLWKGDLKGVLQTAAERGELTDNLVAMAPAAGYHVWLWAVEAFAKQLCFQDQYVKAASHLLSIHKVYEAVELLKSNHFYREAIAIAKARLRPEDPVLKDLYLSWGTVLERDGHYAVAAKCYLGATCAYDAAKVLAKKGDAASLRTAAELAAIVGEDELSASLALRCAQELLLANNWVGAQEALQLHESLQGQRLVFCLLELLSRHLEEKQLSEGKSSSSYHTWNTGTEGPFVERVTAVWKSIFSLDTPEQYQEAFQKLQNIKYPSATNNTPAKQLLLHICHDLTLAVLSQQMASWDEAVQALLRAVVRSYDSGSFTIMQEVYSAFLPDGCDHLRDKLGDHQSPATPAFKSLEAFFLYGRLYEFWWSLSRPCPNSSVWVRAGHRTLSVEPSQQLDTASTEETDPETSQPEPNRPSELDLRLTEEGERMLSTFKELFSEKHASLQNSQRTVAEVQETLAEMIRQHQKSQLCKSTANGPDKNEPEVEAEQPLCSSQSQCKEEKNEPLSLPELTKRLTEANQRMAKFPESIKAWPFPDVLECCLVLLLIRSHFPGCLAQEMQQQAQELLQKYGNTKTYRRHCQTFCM
inactive: [1] 0.012 | [2] -0.01 | [3] 0.03 | [4] -0.001 | [5] 0.016 | [6] -0.02 | [7] -0.026 | [8] 0.005 | [9] 0.014 | [10] 0.007 | [11] 0.006 | [12] 0.008 | [13] 0.004 | [14] -0.085 | [15] -0.069 | [16] 0.066 | [17] -0.052 | [18] -0.061 | [19] 0.018 | [20] 0.015

FUBP3 (UniProt Q96I24)
inactive: [1] 0.024 | [2] 0.002 | [3] 0.021 | [4] -0.051 | [5] 0.014 | [6] -0.018 | [7] 0.072 | [8] -0.149 | [9] -0.003 | [10] -0.018 | [11] -0.007 | [12] 0.019 | [13] 0.048 | [14] 0.046 | [15] -0.032 | [16] 0.042 | [17] 0.028 | [18] -0.012 | [19] 0.03 | [20] -0.077

EDC4 (UniProt Q6P2E9)
inactive: [1] -0.001 | [2] 0.001 | [3] 0.028 | [4] -0.009 | [5] -0.011 | [6] 0.004 | [7] -0.006 | [8] 0.006 | [9] 0 | [10] -0.019 | [11] 0.053 | [12] 0.004 | [13] 0.026 | [14] -0.013 | [15] -0.015 | [16] 0.015 | [17] -0.055 | [18] 0.001 | [19] 0.011 | [20] 0.011

FXR1 (UniProt P51114)
inactive: [1] 0.023 | [2] -0.011 | [3] -0.017 | [4] 0.032 | [5] 0.002 | [6] 0.014 | [7] -0.006 | [8] -0.01 | [9] 0.02 | [10] 0.016 | [11] -0.047 | [12] 0.009 | [13] 0.01 | [14] -0.036 | [15] -0.022 | [16] 0.018 | [17] -0.107 | [18] 0.012 | [19] -0.036 | [20] -0.011

FREM2 (UniProt Q5SZK8)
inactive: [1] -0.062 | [2] 0.024 | [3] -0.014 | [4] -0.042 | [5] -0.024 | [6] -0.06 | [7] -0.01 | [8] 0.079 | [9] 0.035 | [10] -0.073 | [11] 0.003 | [12] -0.082 | [13] 0.136 | [14] -0.072 | [15] 0.026 | [16] 0.014 | [17] -0.366 | [18] 0.151 | [19] 0.051 | [20] 0.056

EHD2 (UniProt Q9NZN4)
Sequence of UniProt Q9NZN4 (Q9NZN4 whole entry, looked up): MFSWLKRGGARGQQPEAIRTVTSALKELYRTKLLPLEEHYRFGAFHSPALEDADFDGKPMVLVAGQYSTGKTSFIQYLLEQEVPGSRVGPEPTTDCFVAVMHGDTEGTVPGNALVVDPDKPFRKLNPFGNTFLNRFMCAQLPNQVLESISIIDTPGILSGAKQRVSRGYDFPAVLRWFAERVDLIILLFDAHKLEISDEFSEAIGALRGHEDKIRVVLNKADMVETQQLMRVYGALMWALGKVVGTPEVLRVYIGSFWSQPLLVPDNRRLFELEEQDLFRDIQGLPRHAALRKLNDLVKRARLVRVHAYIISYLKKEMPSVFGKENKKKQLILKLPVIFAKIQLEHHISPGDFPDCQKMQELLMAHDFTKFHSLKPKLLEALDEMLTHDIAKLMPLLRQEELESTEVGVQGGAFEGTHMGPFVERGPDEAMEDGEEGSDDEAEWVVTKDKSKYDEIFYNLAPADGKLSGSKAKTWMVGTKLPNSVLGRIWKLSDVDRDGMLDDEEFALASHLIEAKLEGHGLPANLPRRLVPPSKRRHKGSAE
inactive: [1] -0.004 | [2] 0.035 | [3] 0.054 | [4] -0.027 | [5] -0.005 | [6] 0.066 | [7] 0.063 | [8] 0.019 | [9] 0.059 | [10] 0.017 | [11] 0.046 | [12] 0 | [13] 0.022 | [14] 0.007 | [15] -0.111 | [16] 0.005 | [17] 0.016 | [18] -0.066 | [19] 0.075 | [20] 0.017

EDC3 (UniProt Q96F86)
inactive: [1] 0.038 | [2] 0.016 | [3] 0.004 | [4] 0.001 | [5] 0.046 | [6] 0.039 | [7] -0.014 | [8] 0.009 | [9] 0.019 | [10] -0.023 | [11] -0.011 | [12] 0.019 | [13] -0.01 | [14] 0.066 | [15] -0.016 | [16] -0.012 | [17] -0.017 | [18] -0.043 | [19] 0.006 | [20] 0.018
